About 7,200 (1.8%) of roughly 410,000 compounds were called active. About 7% were inconclusive and are not listed. The call rests on the fitted dose curve; in most records, active means well fitted activation curve with a large enough effect; inconclusive means small, poorly fitted or top-dose-only effect, or another doubt; inactive means no such curve, though single readings can be large or run the other way. What follows is part of a selection rich in actives, with near analogues and random picks from the rest.
Experiment: qHTS of TDP-43 Inhibitors; further: nearly all actives have a fitted effect of over 50% in size; on growth rescue (activation): % of control where 0% means no effect
Settings: TDP-43 expressing yeast growth rescue, BacTiter-Glo, 24 h; series mostly up to 46.1 µM; growth rescue (activation): at the top concentration
How it was run: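 Growth rescue of TDP-43-toxic yeast measured as ATP luminescence (BacTiter-Glo). Cells grown to mid-log in raffinose, induced in galactose at OD600=0.02, exposed to compound 24 hr at 30 deg C.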
Potency means the concentration at half of the fitted maximal effect.

Growth rescue (activation), inactive:
CCC(=O)N1CCc2cc(Br)cc(S(=O)(=O)CCC(=O)NCc3ccccc3OC)c21 2.93%
O=C(CCSc1ccccc1)N1CCN(c2ccccc2F)CC1 -9.85% [at 9.22 µM]
COc1ccc(Cn2c(C(=O)O)c(CNCc3cccc(OC)c3)c3ccc(C)cc32)cc1 5.91%
CCc1cnc2c(c1SCC(=O)N1CCC(C)CC1)c(=O)n(C)c(=O)n2C 11.7%
O=S(=O)(c1ccc(Br)cc1)c1nnn2c1nc(N1CCOCC1)c1sccc12 3.38%
O=C(c1ccc(C(F)(F)F)cc1)N1CCC(c2nc(-c3ccc(S(=O)(=O)N4CCCC4)cc3)no2)CC1 7.52%
COc1cccc(NC(=O)C(=O)NCC(c2ccc3c(c2)OCO3)N2CCN(C)CC2)c1 (stereo unspecified) 2.35%
CCCc1c(-c2ccccc2F)ncn1Cc1ccccc1OC 15.3%
COc1ccc(NC(=O)C(=O)NCc2ccco2)cc1 19%
CN(C)c1cccc(C(=O)Nc2nc3ccc(S(=O)(=O)NC(C)(C)C)cc3s2)c1 6.18% [at 9.22 µM]
Cc1cc(C)c2oc(C(=O)Nc3ccc(S(=O)(=O)N4CCCCCC4)cc3)cc(=O)c2c1 14.9%
Cc1cc(NC(=O)C2CCC(CNS(=O)(=O)c3ccc(Br)s3)CC2)ccc1Br (stereo unspecified) 11.5%
CCc1nnc(SCc2c(F)cccc2Cl)c2cc3sccc3n12 -0.933%
COc1ccc(C)cc1S(=O)(=O)Nc1cccc(Cl)c1Cl 13%
Cc1cccc(Cn2c(=O)n(CCC(=O)NCCc3ccc(Cl)cc3)c(=O)c3sccc32)c1 -5.44%
COC(C[C@@H]1O[C@@H]1C(=O)[C@H](C)OCc1ccccc1)OC 13%
CCCCC/C=C/C1=CC(=O)C[C@H](c2ccc(Cl)cc2)C1 15.5%
O=C1c2ccccc2S(=O)(=O)N1Cc1c(F)cccc1Cl -8.24%
Cc1cc(Cl)ccc1NC(=O)Cc1ccc(NC(=O)N2CCCCc3ccccc32)cc1 0%
O=C(O)c1[nH]c2ccccc2c1C(c1cccc(O)c1)c1c(C(=O)O)[nH]c2ccccc12 5.7%
COc1cccc(C(NC(C)=O)c2nc(-c3ccccc3OC)cs2)c1 (stereo unspecified) 13.7%
COc1cc(C(O)c2nc(-c3cnn(C)c3)cs2)ccc1F (stereo unspecified) 0%
CN(C(=O)CSc1nnc(NC(=O)Nc2ccccc2)s1)c1ccccc1 22.1%
CCc1cccc(CC)c1NC(=O)Cn1c(=O)c(-c2cc(C)ccc2NC(C)=O)nc2ccccc21 11.5%
Cc1ccc(NC(=O)COc2coc(CN3CCc4ccccc4C3)cc2=O)cc1Cl -7.54%
Cc1ccccc1OCc1ccc(-c2nc(C#N)c(N3CCCCC3)o2)o1 0.64%
CC(C)Oc1cc(F)ccc1-c1cc(C(=O)Nc2ccc(F)cc2)[nH]n1 10.3%
CCC(C)c1ccc2oc(-c3ccc(NC(=O)c4cc5ccccc5o4)cc3)nc2c1 (stereo unspecified) 19.4%
Cc1ccc(-c2noc(-c3nnn(-c4cccc(C(F)(F)F)c4)c3N)n2)cc1 13.2%
Cc1ccc(NC(=O)c2cn3c4c(ccc(Cl)c4c2=O)OC(C)C3)cc1C (stereo unspecified) 8.62%
CCc1ccc(NC(=O)c2cnc3c(-c4ccccc4)c(C)nn3c2C)cc1 20.4%
Cc1cccc(C(=O)N2CCc3cc(CNC(=O)Cc4ccc(F)cc4)ccc32)c1 20.6%
COc1ccc(OC)c(C(=O)c2ccc(C(=O)N3CCN(Cc4csc(C)n4)CC3)cc2)c1 -12.4%
CC1CC(=O)Nc2ccccc2N1S(=O)(=O)c1cccs1 (stereo unspecified) -21.7%
C=CCOc1ccc(/C=N/NC(=O)C(C)Sc2ccccn2)cc1OCC (stereo unspecified) 15.6%
COc1cccc2c1CCC(NC(C)=O)C2=O (stereo unspecified) 13%
CC(=O)c1ccc(N2CCN(CC(=O)Nc3ccccc3N3CCOCC3)CC2)cc1 -6.9% [at 9.22 µM]
Cc1ccc2nc(COc3cccc(NC(=O)c4cccc(Cl)c4)c3)cc(=O)n2c1 9.56%
COc1cccc(CC(=O)N2CCCC(CCC(=O)N3CCN(c4ccccn4)CC3)C2)c1 (stereo unspecified) 10.6% [at 9.22 µM]
COc1ccc(OC)c(CNC(=O)Cn2nc(C)c3c(C)n(-c4ccccc4)nc3c2=O)c1 5.84%
O=C(Nc1ccccc1C(=O)O)c1ccc(N2C(=O)C3CC=CCC3C2=O)cc1 (stereo unspecified) 4.44%
COc1ccc(NC(=O)C(c2ccccc2)N2Cc3ccccc3C2=O)cc1 (stereo unspecified) 0% [at 9.22 µM]
Cc1ccc2nc(COc3ccc(NC(=O)COc4ccccc4F)cc3)cc(=O)n2c1 -13.1%
COc1ccc2c(CNCCc3ccccc3C)c(C(=O)O)n(Cc3ccccc3C)c2c1 12.8%
COc1ccccc1CNC(=O)Cn1nc(C)c2nn(-c3ccc(Cl)cc3)c(C)c2c1=O 6.06%
CC1=Nc2cc(C(=O)NCc3ccc(C)cc3)ccc2Sc2ccc(Cl)cc21 21.4%
CS(=O)(=O)c1ccc(-c2nnc(NC(=O)c3ccc4c(c3)OCCO4)o2)cc1 0%
CCn1c(=O)c2cc(C(=O)Nc3cccc(C(C)=O)c3)sc2c2ccccc21 6.15%
COc1cccc(N2C(=O)CC(N3CCN(S(=O)(=O)c4ccccc4)CC3)C2=O)c1 (stereo unspecified) 7.1%

Potency, active:
Cc1cc(-c2cccs2)nc(-n2cccc2)n1 12.6 µM
C=CCn1c(-c2sc(-c3ccccc3)nc2C)n[nH]c1=S 35.5 µM
COC(=O)c1c(-c2ccc(C)cc2)csc1N 12.6 µM
CC(=O)Oc1ccc(N(C(C)=O)S(=O)(=O)c2ccc3ccccc3c2)cc1Br 12.6 µM
Cc1ccc(C(=O)O/N=C(\N)c2ccccn2)cc1Cl 7.08 µM
CC(C)C1Cc2[nH][nH]c(=O)c2C(c2ccc(Cl)cc2)O1 (stereo unspecified) 20 µM
O=c1onc(-c2cccs2)n1Cc1ccccc1 12.6 µM
COc1ccc(C2=NN(C(C)=O)C(c3ccccc3)C2)cc1 (stereo unspecified) 14.1 µM
COc1ccc(-c2onc(C)c2C)cc1S(=O)(=O)NCCc1ccccc1 15.8 µM
CSc1cccc(NC(=O)CSc2ccccc2)c1 14.1 µM
CN(Cc1ccccc1)c1ncnc2onc(-c3ccc(F)cc3)c12 35.5 µM
O=C(Nc1ccc2c(c1)OCO2)C1CC(c2c(F)cccc2Cl)=NO1 (stereo unspecified) 10 µM
